Measurements from PubChem BioAssay (NCATS).

test: qHTS profiling of the MIPE4 collection as inhibitors of Plasmodium falciparum (DD2) proliferation (AID 743345); details: P. falciparum Dd2 in erythrocytes, SYBR Green DNA, 72 h; at 9.64 µM (top of the series)
Description: Plasmodium falciparum is a virulent malarial parasite that kills 1-2 million people worldwide each year. Transmitted by mosquitoes, the sporozoite form of the parasite enters the blood stream to infect hepatocytes, where they become merozoites that infect red blood cells (erythrocytes). Within erythrocytes, merozoites begin a […] cycle of growth and division, after which the parasite is released to infect new red blood cells. Gametocytes, which form within erythrocytes as well, circulate in the bloodstream and are ingested by the mosquito, thereby completing the life cycle. To profile malarial isolates for differential chemical responses and to identify inhibitors of malarial growth, an assay that measures P. falciparum growth and replication within erythrocytes was employed. This assay uses a DNA binding fluorescent dye (SYBR Green) to detect parasite DNA following cell lysis. Because mature erythrocytes lack DNA, only Plasmodium-derived DNA is detected.
The SYBR Green viability assay was adapted from a method described previously (Plouffe et al., 2008). For screening 3 ul culture medium was dispensed into 1536 well black clear bottom plates (Aurora Biotechnologies) using a Multidrop Combi (Thermo Fisher Scientific Inc.), 23 nL compounds in DMSO were added by a pin tool (Kalypsys), and 5 ul of erythrocytes infected with P. falciparum (0.3% parasitemia, 2.5% hematocrit final concentration) were added. The plates were incubated at 37 C in a humidified incubator in 5% CO2 for 72 h, and 2 ul lysis buffer (20 mM Tris HCl, 10 mM EDTA, 0.16% saponin, 1.6% triton X, 10X SYBR Green I supplied as 10,000X […] by Invitrogen) was added to each well. The plates were mixed for 25 sec with gentle shaking and incubated overnight at room temperature in the dark. The following morning, fluorescence intensity at 485(14) nm excitation and 535(25) nm emission wavelengths was measured on an EnVision (Perkin Elmer) plate reader. Plate reads were normalized relative to the control inhibitor (0.29 uM artemisinin) and vehicle (DMSO) wells present on each plate and then corrected by an algorithm using vehicle-only control plates at the beginning and end of the compound plate stack.

Structure (SMILES) | parasite growth remaining, % of DMSO control (lower = more inhibition)
C[C@H]1C[C@@H]2[C@@H]([C@@H](O)C[C@@]3(C)[C@H]2CC[C@]3(O)C(=O)CO)[C@@]2(C)C=CC(=O)C=C12 | 93.1%

same assay, conditions: P. falciparum Dd2 in erythrocytes, SYBR Green DNA, 72 h; at 28.5 µM (top of the series)

Structure (SMILES) | parasite growth remaining, % of DMSO control (lower = more inhibition)
C[C@H]1C[C@@H]2[C@@H]([C@@H](O)C[C@@]3(C)[C@H]2CC[C@]3(O)C(=O)CO)[C@@]2(C)C=CC(=O)C=C12 | 84.7%

same assay, conditions: P. falciparum Dd2 in erythrocytes, SYBR Green DNA, 72 h; at 28.5 µM (top of the series) unless noted

Structure (SMILES) | parasite growth remaining, % of DMSO control (lower = more inhibition)
Cc1cnc(-c2cnc(NCCNc3ccc(C#N)cn3)nc2-c2ccc(Cl)cc2Cl)[nH]1 | 76.5%
O=C(Nc1cc(C(F)(F)F)cc(C(F)(F)F)c1)c1cc(Cl)ccc1O | 6.62%
CC1COC2(CCN(c3nc(=O)c4cc(C(F)(F)F)cc([N+](=O)[O-])c4s3)CC2)O1 (stereo not given) | 70%
CC[C@@H]1C(=O)N(C)c2cnc(Nc3ccc(C(=O)NC4CCC(N5CCN(CC6CC6)CC5)CC4)cc3OC)nc2N1C(C)C (stereo not given in full) | 5.71%
O=c1[nH]c(=O)n(C2CCCO2)cc1F (stereo not given) | 99.7% [at 57.5 µM]
N#CCNC(=O)c1ccc(-c2ccnc(Nc3ccc(N4CCOCC4)cc3)n2)cc1 | 12.8%
O=C(O)c1ccc2c(c1)nc(Nc1cccc(Cl)c1)c1ccncc12 | 9%
OCCCNc1cc(-c2ccnc(Nc3cccc(Cl)c3)n2)ccn1 | 10.1%
COc1cccc2nc(-c3cccs3)nc(NN3C(=O)C=C(C)C3=O)c12 | 90.8%
Nc1ccc(S(=O)(=O)Nc2ncccn2)cc1 | 105%
O=C(O)[C@H](Cc1c[nH]c2ccccc12)N1C(=O)c2ccccc2C1=O | 98.7% [at 57.5 µM]
CC(C)C[C@H](NC(=O)CNC(=O)c1cc(Cl)ccc1Cl)B(O)O | 7.7%
Nc1ncnc2c1c(-c1cnc3[nH]ccc3c1)nn2C1CCCC1 | 8.6%
Cc1ccc(-c2ncn(-c3ccc(Nc4nccc(-c5cccc(N6CCOCC6)c5)n4)cc3)n2)cn1 | 6.69%
CC(C)=CCCC(C)=CCCC(C)=CCSc1ccccc1C(=O)O | 25.3%
NC1(Cc2ccc(Cl)cc2)CCN(c2ncnc3[nH]ccc23)CC1 | 31.6%
Cc1cc(Nc2cc(NC(=O)c3c(Cl)cccc3Cl)ccn2)nc(N)n1 | 6.82%
COc1cccc(Nc2c(C(N)=O)cnc3c(C)cc(S(=O)(=O)c4cccc(C(=O)N(C)C)c4)cc23)c1 | 90.5% [at 9.64 µM]
COc1cc2c(Oc3ccc(NC(=O)C4(C(=O)Nc5ccc(F)cc5)CC4)cc3F)ccnc2cc1OCCCN1CCOCC1 | 5.88%

Structure (SMILES) | parasite growth remaining, % of DMSO control (lower = more inhibition)
COc1cc2c(Oc3ccc(-c4cnc(Nc5ccc(F)cc5)n(C)c4=O)cc3F)ccnc2cc1OCCCN1CCOCC1 | 6.26%
CNC(=O)c1cc(Oc2ccc(NC(=O)Nc3cc(C(C)(C)C)nn3-c3ccc4ncccc4c3)c(F)c2)ccn1 | 15.5%
Cc1ccc(C(=O)Nc2ccc(CN3CCN(C)CC3)c(C(F)(F)F)c2)cc1C#Cc1cnc2cccnn12 | 7.34%
CCn1cc(-c2ccnc3[nH]c(-c4cccc(CN(C)C)c4)cc23)c(-c2ccc(NC(=O)N(C)C)cc2)n1 | 8.23%
CS(=O)(=O)c1ccc(-c2cnc(N)c(C(=O)Nc3ccccc3)n2)cc1 | 9.88%
C[C@]1(CO)CN(c2cc(C(=O)Nc3ccc4c(c3)-c3c(c(C(N)=O)nn3-c3ccc(F)cc3)CC4)c(Cl)cn2)C[C@@]1(C)CO | 17.1%
CCCn1c(=O)c2[nH]c(-c3cnn(Cc4cccc(C(F)(F)F)c4)c3)nc2n(CC)c1=O | 73.8%
CCn1nnc2c(N3CCOCC3)nc(-c3ccc(NC(=O)Nc4ccc(C(=O)N5CCN(C)CC5)cc4)cc3)nc21 | 6.26%
CCN(CC)CCCCNc1ncc2cc(-c3cc(OC)cc(OC)c3)c(NC(=O)NC(C)(C)C)nc2n1 | 9.87%
C=C1C(=CC=C2CCC[C@]3(C)[C@@H]([C@H](C)C=C[C@H](C)C(C)C)CC[C@@H]23)C[C@@H](O)C[C@@H]1O | 7.23%
COc1ccc(C(=O)CC2(O)C(=O)Nc3c(Cl)ccc(Cl)c32)cc1 (stereo not given) | 85.7%
COc1ccc(-c2cc3c(C)nc(N)nc3n(C3CCC(OCCO)CC3)c2=O)cn1 (stereo not given) | 7.58%
CC1(C)CCC(c2ccc(Cl)cc2)=C(CN2CCN(c3ccc(C(=O)NS(=O)(=O)c4ccc(N[C@H](CCN5CCOCC5)CSc5ccccc5)c(S(=O)(=O)C(F)(F)F)c4)cc3)CC2)C1 | 8.31%
COc1cccc(-c2ccc(NC(=O)C3=C(C(=O)O)CCC3)c(F)c2)c1 | 90.8%
O=C(NCCS(=O)(=O)c1ccc(C(F)(F)F)cn1)c1ccc(Cl)cc1 | 103%
NC(=O)Nc1cc(-c2cccc(F)c2)sc1C(=O)N[C@H]1CCCNC1 | 10.6%
Cn1c2cc(S(C)=O)sc2c2cnn(Cc3cccc(N)c3)c(=O)c21 (stereo not given) | 102%
O=C(c1cncc(Br)c1)N1CCC(N2CCCC2)CC1 | 105%
Cc1cc(Nc2cc(N3CCN(C)CC3)nc(C=Cc3ccccc3)n2)n[nH]1 | 6.9% [at 57.5 µM]
